Screens deposited in PubChem by National Center for Advancing Translational Sciences (NCATS).
Hits are enriched below; roughly 10% of the tested compounds scored in any of these assays.
NIH3T3 tox: NIH 3T3 cell cytotoxicity; NIH 3T3 viability, CellTiter-Glo ATP luminescence, 48-72 h; Potency, µM (highest dose often 96.7 µM), for the others: at the top dose activity change, negative = cytotoxicity, hits mostly inhibitors; 4.3% of 94,000 active; AID 1345082; also: nearly all actives have a fitted effect of over 55% in size
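Cytotoxicity is measured as loss of cellular ATP: NIH 3T3 cells (400/well) are exposed to compound for 48 or 72 hr at 37 °C, then CellTiter-Glo luminescence is imaged after 10 min at room temperature.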
GPT2 inh: blocks human glutamate pyruvate transaminase 2; Q8TD30; Recombinant GPT2, coupled pyruvate oxidase/HRP Amplex Red fluorescence; Potency, µM (top dose mostly 57.7 µM), inactives show at the top dose activity change, negative = inhibition, actives largely listed as inhibitors; 0.25% of 100,000 active; AID 1671188; also: nearly all actives have a fitted effect of over 60% in size
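Inhibition is scored from Amplex Red fluorescence generated when pyruvate oxidase and HRP act on pyruvate released by GPT2. Reactions contain 10ng/uL enzyme, 250uM a-KG and 2mM L-alanine and run 30 min at room temperature.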
HEK cytotox: cytotoxic compounds in HEK 293 cells | Potency, µM (titrated, usually from 115 µM), for inactives: at the top dose activity change, negative = cytotoxicity, usual class: inhibitors | HEK 293 viability, ATP luminescence (CellTiter-Glo), 48-72 h | 6.6% of 94,000 active; also: nearly all actives have a fitted effect of over 60% in size
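Viability of HEK 293 cells, plated at 250 cells/well, was judged by cellular ATP after compound treatment for 48 or 72 hr. Luminescence was imaged 10 min after CellTiter-Glo addition at room temperature.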
FLuc inh: blocks purified firefly luciferase enzyme activity | P08659 | purified P. pyralis luciferase, luminescence, biochemical | Potency, µM (top dose mostly 115 µM), usual class: inhibitors | 2.5% of 76,000 active; also: nearly all actives have a fitted effect of over 65% in size
Target sequence (P08659 whole entry, looked up): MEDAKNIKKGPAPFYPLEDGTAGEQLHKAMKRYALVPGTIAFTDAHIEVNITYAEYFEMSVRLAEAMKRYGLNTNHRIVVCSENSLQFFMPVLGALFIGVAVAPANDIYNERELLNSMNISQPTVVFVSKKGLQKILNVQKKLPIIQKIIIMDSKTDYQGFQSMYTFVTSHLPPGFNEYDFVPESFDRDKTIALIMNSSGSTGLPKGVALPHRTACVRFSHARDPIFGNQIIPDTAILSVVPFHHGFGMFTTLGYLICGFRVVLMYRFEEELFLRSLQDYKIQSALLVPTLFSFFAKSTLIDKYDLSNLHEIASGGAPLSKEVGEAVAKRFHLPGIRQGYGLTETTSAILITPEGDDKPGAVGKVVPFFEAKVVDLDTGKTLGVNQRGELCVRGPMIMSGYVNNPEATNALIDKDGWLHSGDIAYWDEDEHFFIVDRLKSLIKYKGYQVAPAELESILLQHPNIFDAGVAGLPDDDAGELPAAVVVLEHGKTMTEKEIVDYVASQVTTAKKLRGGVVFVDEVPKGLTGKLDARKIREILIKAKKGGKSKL
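Biochemical qHTS: compound (6-point titration) added to 10uM D-luciferin plus 10uM ATP in Tris acetate pH 7.5 buffer with Mg, Tween-20 and BSA, then purified enzyme at 10nM; light output imaged.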
hNpr1 antagonist: human Npr1 receptor antagonism; P16066; HEK293 hNpr1 GloSensor cGMP, ANP-stimulated luminescence; Potency, µM (series often up to 46.3 µM), for the others: top-dose activity change, negative = inhibition, usual class: inhibitors; 1.6% of 76,000 active; calls by dose curve; also: nearly all actives have a fitted effect of over 60% in size
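HEK293 cells stably expressing human Npr1 and cGMP GloSensor pGS-40F, loaded 2 h with 2% GloSensor reagent, given compound 30 min at room temperature. Luminescence read before and 20 min after 0.1 nM hNppA.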
* marks the source's active call; other numbers are inactive results; i = inactive; ? = inconclusive; / = not tested or not shown; [ ] = remark or other dose. Unless noted, calls follow the shape of the dose curve; as a rule, active = well fitted curve in the direction sought with a large enough effect; inconclusive = small, poorly fitted or top-dose-only effect, or another doubt; inactive = no such curve, though single readings can be large; an effect the other way counts as inactive or inconclusive. % is scaled to controls: 0 for no effect and ±100 for the full control effect; potency is read from the fitted curve at half-maximal effect.

SMILES	NIH3T3 tox	GPT2 inh	HEK cytotox	FLuc inh	hNpr1 antagonist
O=S(=O)(c1ccccc1)N1CCc2nnc(C3CC3)n2CC1	-19%	-7%	1%	/	/
COc1ccc(Nc2ccnc(N3CCC(NC(=O)c4ccc(F)cc4)CC3)n2)cc1	?	i	?	/	/
COC(=O)CNC(=O)c1ccc2nnc(-c3cc(F)ccc3F)n2c1	-15%	-2%	2%	/	/
O=C(Cc1ccccn1)NCCNC(=O)c1cccc(-c2ccc(C(F)(F)F)cc2)c1	-27%	1%	-20%	/	/
Cc1ncsc1C1N(C2CCN(Cc3cn(C)c4ccccc34)CC2)C(=O)C12CCCC2 (centres undefined)	-22%	0%	79µM*	i	1%
Cc1nc(CN2Cc3nc(-c4cc5ccccc5o4)ccc3OCC2=O)cs1	?	-13%[88.5 µM]	63µM*	?	?
O=C(c1ccoc1)N1CCC2(CC1)CC(N(Cc1ccc(F)cc1)C1CC1)CCO2 (centres undefined)	-20%	i	?	i	-17%
O=C(C1CCN([S+](=O)([O-])c2cccc(C(F)(F)F)c2)CC1)N1CCC(N2CCOC2=O)CC1	-31%	i	-11%	/	/
O=C(c1ccc(C(F)(F)F)cc1)N1CCCC(C(=O)N2CCCC(c3nc4ccncc4[nH]3)C2)C1 (centres undefined)	?	i	?	/	/
O[C@@H]1C[C@@H](c2nc(-c3ccc4c(c3)OCO4)no2)N(CC2CCCCC2)C1	89µM*	i	89µM*	?	-5%[70.6 µM]
COc1ccccc1-c1cc(-c2ccncc2)c2cncn2c1	11µM*	0%[88.5 µM]	89µM*	i	-23%[70.6 µM]
COc1ccc2[nH]c3c(c2c1)CCNC31CCN(S(=O)(=O)c2cccnc2)CC1	?	-16%	25µM*	i	8%
Cc1cc(C(=O)NC[C@@H]2CC[C@H]3C[C@@H]2C3(C)C)ccc1Cl	35µM*	3%[88.5 µM]	?	i	?
Fc1ccc(Nc2cnc3ccc(-c4ccccc4)nn23)cc1	79µM*	-15%[88.5 µM]	100µM*	i	-22%[70.6 µM]
COCCn1ncc(N2CCC(C(=O)Nc3ccc(-c4nc5c(C)cccc5[nH]4)cc3)C2)cc1=O (centres undefined)	-12%	i	i	/	/
COc1ccc(C(=O)N2CCC(n3cc(-c4nc(-c5ccccc5)no4)nn3)C2)cc1 (centres undefined)	?	-1%	?	?	?
CCn1cc(-c2ccc(Cl)cc2)cc1C(=O)NCCN1CCOCC1	?	i	?	i	0%
CNC(=O)c1cc(C)nc2onc(C3CCCN(C(=O)Cc4ccc(OC)cc4)C3)c12 (centres undefined)	-7%	/	i	/	/
Cc1ccc(-c2c(C(=O)NCCc3ccccc3)nc3sccn23)cc1	18µM*	i	45µM*	/	/
CN(Cc1ccccc1)C(=O)CC1CCN(C(=O)Nc2ccccc2)C1 (centres undefined)	-26%	i	?	/	/
COc1ccc(-c2nc(C(C)C)nc3c2CCN(C(=O)Nc2ccc(Cl)cc2)CC3)cc1	35µM*	i	?	i	0%
CCC(=O)N1CCC(=O)N(CCC#N)C[C@H]2COc3ccccc3[C@H]21	-21%	/	?	/	/
Oc1ccccc1CNC1(Cc2cc(-c3ccc(F)cc3)on2)COC1	?	1%[88.5 µM]	100µM*	i	?
O=C(CC1CCCCN(Cc2ccccc2)C1=O)Nc1ccc(F)cc1F (centres undefined)	-27%	5%	?	i	0%
CC(C)C[C@@H]1N[C@H](C(=O)N2CCN(c3ncccn3)CC2)Cc2c[nH]c3cccc1c23	?	-14%[88.5 µM]	79µM*	i	-1%[70.6 µM]
Oc1ccccc1CN1CCNc2cnc(-c3ccccc3)cc2C1	?	i	63µM*	i	?
Cc1cccc(CN2CCCCCNC(=O)CC2c2ccccc2)c1 (centres undefined)	40µM*	-14%	?	i	-17%
Cc1nn(-c2ccccc2)c2c1C(C)N(CC1CN(Cc3cccc(C(F)(F)F)c3)C1)C2=O (centres undefined)	?	/	28µM*	/	/
